Experiment [1] concerns the target Metallo-beta-lactamase type 2 (Klebsiella pneumoniae) (UniProt C7C422). Description: qHTS to identify inhibitors of the New Delhi Metallo-beta-lactamase (NDM): assay validation screen against the NCATS LOPAC Collection (AID 1794843). Note: series mostly up to about 38 µM; % is set by controls: 0 for no effect and ±100 for the full control effect. The gist of the method: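 Absorbance at 485 nm from nitrocefin turnover (50 uM solution added), read at plateau, gives the read-out. Compounds in DMSO were incubated first with 2 nM final NDM-1 in pH 7.0 HEPES buffer containing 1 uM ZnSO4 and 0.01% Tween20.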

For experiment [2], the target named is Phospholipid hydroperoxide glutathione peroxidase GPX4 (Homo sapiens) (UniProt P36969). Briefly: Primary qHTS Assay for Inhibitors of Recombinant Selenoprotein Glutathione Peroxidase 4 (GPX4) (AID 1845192). Note: nearly all actives have a fitted effect of over 65% in size. Put shortly: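 NADPH consumption, followed by fluorescence at 340/450 nm between 0 and 15 min, reports GPX4 activity via coupled glutathione reductase (100 nM). Enzyme 200 nM was pre-exposed to compound 30 min; 0.5 mM cumene hydroperoxide and 1 mM GSH served as substrates.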
Phospholipid hydroperoxide glutathione peroxidase GPX4 (Homo sapiens), sequence (P36969 whole entry, looked up): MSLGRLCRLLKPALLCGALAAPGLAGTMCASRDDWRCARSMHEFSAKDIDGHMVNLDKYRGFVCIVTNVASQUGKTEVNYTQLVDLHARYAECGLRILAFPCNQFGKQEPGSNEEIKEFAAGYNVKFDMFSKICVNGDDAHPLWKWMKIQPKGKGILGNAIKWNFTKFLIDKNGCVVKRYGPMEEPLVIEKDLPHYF
(In general: qHTS replaces the single test concentration by a dilution series.)

Experiment [3] concerns the target Glutathione peroxidase 1 (Homo sapiens) (UniProt P07203). Briefly: Primary qHTS Assay for Inhibitors of Recombinant Selenoprotein Glutathione Peroxidase 1 (GPX1) (AID 1845191). Note: nearly all actives have a fitted effect of over 65% in size. The gist of the method: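 10 nM GPX1 + cpd, 30 min RT; start w/ 1 mM GSH, 0.5 mM cumene hydroperoxide, 0.5 mM NADPH, 100 nM GR, 0.01% BSA; buffer 50 mM Tris-HCl pH 7.5, 2 mM EDTA, 150 mM NaCl; Fl 340/450, 0 & 15 min.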

A short description of experiment [4]: HepG2 viability counterscreen (readout 2: ATP content) against the NCATS DSHEA and TCM libraries (AID 1794840).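 Note: HepG2 cells exposed to substances for about 24 h; 0% is about no effect.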 The gist of the method: (§1)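 HepG2 cells (1,000 cells/well) attached ~4 h, then treated ~24 h at 37C with substances. Protease activity read by GF-AFC (25 uM final, 30 min, Ex/Em 380/510 nm); ATP content then by CellTiter-Glo luminescence.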
For orientation: Counterscreens check selectivity or assay interference.

The nature of experiment [5]: HepG2 viability counterscreen (readout 1: protease activity) against the NCATS DSHEA and TCM libraries (AID 1794841).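 Note: cells exposed to compounds for about 24 h before the protease read; 0% is about no effect.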 Put shortly: as §1
In experiment [6] the target is Cytochrome P450 2D6 (Homo sapiens) (UniProt P10635). Briefly: qHTS for inhibitors of CYP2D6 against the NCATS DSHEA and TCM libraries (AID 1919972). Note: % is set by controls: 0 for no effect and ±100 for the full control effect. The gist of the method:
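Luminescent P450-Glo read-out of CYP2D6 turnover of a luciferin substrate after NADPH-driven reaction of 30-45 min at room temperature. Compounds were first preincubated 15 min with enzyme at titrated concentrations; quinidine was the intraplate control.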

For experiment [7], the target named is Cytochrome P450 2C9 (Homo sapiens) (UniProt P11712). Description: qHTS for inhibitors of CYP2C9 against the NCATS DSHEA and TCM libraries (AID 1919973).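 Note: luminogenic pro-luciferin CYP2C9 substrate turned into luciferin with NADPH regeneration; series mostly up to about 34 µM; % is set by controls: 0 for no effect and ±100 for the full control effect.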 The gist of the method: (§2)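 Read-out is luminescence after P450-Glo detection (30 min, RT). Before that: 15 min compound–enzyme preincubation, then 30-45 min reaction with 1x NADPH regeneration solution, substrate concentration isoform-specific.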
Cytochrome P450 2C9 (Homo sapiens), sequence (P11712 whole entry, looked up, canonical isoform): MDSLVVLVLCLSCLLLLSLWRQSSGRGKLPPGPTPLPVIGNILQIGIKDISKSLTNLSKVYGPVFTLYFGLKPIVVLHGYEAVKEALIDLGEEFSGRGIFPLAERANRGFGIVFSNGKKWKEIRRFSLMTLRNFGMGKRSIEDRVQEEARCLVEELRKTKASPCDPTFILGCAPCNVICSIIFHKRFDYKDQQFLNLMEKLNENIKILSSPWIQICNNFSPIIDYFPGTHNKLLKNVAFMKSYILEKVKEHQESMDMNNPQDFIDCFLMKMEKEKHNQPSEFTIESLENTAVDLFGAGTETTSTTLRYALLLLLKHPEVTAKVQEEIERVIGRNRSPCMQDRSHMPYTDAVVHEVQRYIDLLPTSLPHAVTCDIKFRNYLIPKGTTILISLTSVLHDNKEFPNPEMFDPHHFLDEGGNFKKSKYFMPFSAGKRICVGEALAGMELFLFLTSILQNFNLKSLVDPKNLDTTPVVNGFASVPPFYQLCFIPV

The target of experiment [8] is Cytochrome P450 2C19 (Homo sapiens) (UniProt P33261). Description: qHTS for inhibitors of CYP2C19 against the NCATS DSHEA and TCM libraries (AID 1919974).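 Note: luminescence from luciferin released by CYP2C19 oxidation of a pro-luciferin substrate.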 Note: potency is the fitted concentration of half-maximal effect. The gist of the method: as §2
Cytochrome P450 2C19 (Homo sapiens), sequence (P33261 whole entry, looked up): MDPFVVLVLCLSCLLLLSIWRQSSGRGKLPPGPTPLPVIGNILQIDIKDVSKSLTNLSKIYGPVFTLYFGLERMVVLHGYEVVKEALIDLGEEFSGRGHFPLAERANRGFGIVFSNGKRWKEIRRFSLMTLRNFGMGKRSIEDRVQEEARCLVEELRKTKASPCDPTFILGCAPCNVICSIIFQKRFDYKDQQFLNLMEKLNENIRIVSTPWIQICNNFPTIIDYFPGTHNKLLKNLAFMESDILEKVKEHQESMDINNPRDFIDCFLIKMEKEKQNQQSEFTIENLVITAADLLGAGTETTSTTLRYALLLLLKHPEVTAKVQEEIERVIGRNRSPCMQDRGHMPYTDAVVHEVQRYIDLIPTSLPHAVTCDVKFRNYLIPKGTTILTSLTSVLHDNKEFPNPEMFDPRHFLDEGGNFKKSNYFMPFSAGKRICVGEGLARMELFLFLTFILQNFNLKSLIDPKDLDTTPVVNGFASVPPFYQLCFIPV
Experiment [9] in a line: KB-3-1 P-gp reporter qHTS against the NCATS DSHEA and TCM libraries (AID 1919975). Note: 0% is about no effect. Put shortly:
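Parental KB-3-1 human cervical adenocarcinoma cells (500 cells/well, DMEM + 10% FBS) were treated with substances for ~72 h at 37C; viability was read by CellTiter-Glo luminescence.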

The target of experiment [10] is Cytochrome P450 1A2 (Homo sapiens) (UniProt P05177). Briefly: qHTS for inhibitors of CYPIA2 against the NCATS DSHEA and TCM libraries (AID 1919976).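 Note: light from luciferin formed by CYP1A2 from a pro-luciferin substrate; series mostly up to about 37 µM; % is set by controls: 0 for no effect and ±100 for the full control effect.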 The gist of the method: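 CYP1A2 + luciferin substrate, 100 mM KPO4-type buffer; cmpd 15 min RT; 1x NADPH regen, 30-45 min RT dark; detection reagent 30 min RT; luminescence. Minus-enzyme wells as background; furafylline intraplate control.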
Cytochrome P450 1A2 (Homo sapiens), sequence (P05177 whole entry, looked up): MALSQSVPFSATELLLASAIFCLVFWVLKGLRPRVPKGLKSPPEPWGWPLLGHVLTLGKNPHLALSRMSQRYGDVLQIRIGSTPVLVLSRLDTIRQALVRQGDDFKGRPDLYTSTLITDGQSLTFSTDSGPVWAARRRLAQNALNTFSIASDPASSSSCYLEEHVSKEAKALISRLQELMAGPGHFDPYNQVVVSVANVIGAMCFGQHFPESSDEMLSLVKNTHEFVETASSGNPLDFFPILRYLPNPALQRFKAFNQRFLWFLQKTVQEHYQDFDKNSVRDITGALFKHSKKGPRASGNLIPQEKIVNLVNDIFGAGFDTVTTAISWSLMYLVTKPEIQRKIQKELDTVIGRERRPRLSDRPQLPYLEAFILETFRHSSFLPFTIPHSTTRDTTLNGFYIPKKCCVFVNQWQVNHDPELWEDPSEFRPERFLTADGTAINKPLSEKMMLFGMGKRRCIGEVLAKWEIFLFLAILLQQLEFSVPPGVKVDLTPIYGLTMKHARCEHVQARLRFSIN

A short description of experiment [11]: qHTS Counterscreen for compound interference against the NCATS DSHEA and TCM libraries (AID 1919978). Note: % of control where 0% means no effect. The conditions noted are these: firefly luciferase detection reagent interference, luminescence. The gist of the method: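 D-luciferin (1 uM final) or 100 mM potassium phosphate buffer alone was preincubated 15 min at RT with compounds (19.5 nM to 39.8 uM final). Luciferin detection reagent was then added and luminescence read after 30 min at RT.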

Experiment [12] is described as follows: Dual reporter qHTS for agonist of Pregnane X Receptor (hPXR) against the NCATS DSHEA and TCM libraries: Fluorescence readout (AID 1920058). Note: 0% is about no effect. The gist of the method: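 HepG2 hPXR-Luc, 2000 cells/well, 5 h attach; cpds ~24 h, 37 °C/5% CO2; CellTiter-Fluor 1 h; fluor. Ex/Em 405/540 nm = viability.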
For experiment [13], the target named is Nuclear receptor subfamily 1 group I member 2 (Homo sapiens) (UniProt O75469). Description: Dual reporter qHTS for agonist of Pregnane X Receptor (hPXR) against the NCATS DSHEA and TCM libraries: Luminescence readout (AID 1920059). Note: 0% is about no effect. Put shortly: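 Luminescent PXR reporter read (ONE-Glo) after a CellTiter-Fluor viability read, following 24 h, 37C treatment of HepG2 cells stably carrying hPXR-Luc.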
Nuclear receptor subfamily 1 group I member 2 (Homo sapiens), sequence (O75469 whole entry, looked up): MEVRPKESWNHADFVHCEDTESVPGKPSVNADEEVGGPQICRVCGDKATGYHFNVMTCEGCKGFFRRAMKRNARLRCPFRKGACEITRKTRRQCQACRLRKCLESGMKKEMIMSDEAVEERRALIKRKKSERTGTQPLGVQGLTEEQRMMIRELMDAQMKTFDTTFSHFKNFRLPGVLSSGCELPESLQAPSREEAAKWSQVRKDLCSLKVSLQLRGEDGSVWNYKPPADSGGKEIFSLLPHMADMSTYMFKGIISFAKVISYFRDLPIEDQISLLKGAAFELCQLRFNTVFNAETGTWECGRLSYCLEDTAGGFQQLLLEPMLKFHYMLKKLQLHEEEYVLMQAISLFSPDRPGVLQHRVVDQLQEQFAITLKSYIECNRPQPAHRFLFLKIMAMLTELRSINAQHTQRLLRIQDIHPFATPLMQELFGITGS

The target is the same in experiment [14]. Briefly: Dual reporter qHTS for antagonist of Pregnane X Receptor (hPXR) against the NCATS DSHEA and TCM libraries: Luminescence Readout (AID 1920060).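 Note: HepG2 cells carrying hPXR luciferase reporter stimulated with rifampicin at 2 µM; 0% is about no effect.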 The gist of the method: (§3)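 In antagonist mode, 2 uM rifampicin was added to hPXR-Luc HepG2 cells alongside test substances, incubated 24 h at 37 C; luminescence gave reporter activity, and CellTiter-Fluor fluorescence (405/540 nm) gave viability.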

Experiment [15] is described as follows: Dual reporter qHTS for antagonist of Pregnane X Receptor (hPXR) against the NCATS DSHEA and TCM libraries: Fluorescence Readout (AID 1920061). Note: 0% is about no effect. Put shortly: as §3
The target in experiment [16] is Luciferin 4-monooxygenase (Photinus pyralis) (UniProt P08659). Briefly: Primary firefly luciferase (FLuc) qHTS assay for identification of artifact compounds. (AID 1845220). Note: nearly all actives have a fitted effect of over 60% in size. To be noted: outcome: dose series up to 54.1 µM. Put shortly: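 FLuc 10 nM; luciferin 10 uM; ATP 10 uM; Tris-acetate pH 7.6, Mg-acetate 10 mM; 15 min RT preincubation; 5 min reaction; luminescence.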

A short description of experiment [17]: Primary fluorescence-based thiol-reactive (MSTI) qHTS assay for identification of artifact compounds. (AID 1845221).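 Note: series mostly up to about 54 µM; thiol-reactive compounds lower the probe fluorescence signal; nearly all actives have a fitted effect of over 65% in size.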 Put shortly: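 MSTI probe at 4 uM final in 2% DMSO/PBS pH 7.4; compounds, 1 h at room temperature in dark. Fluorescence Ex/Em 525/598 nm, normalised to Acetyl-MSTI and MSTI, fitted to 4-parameter Hill.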
Experiment [18] concerns Nanoluciferase (engineered Oplophorus gracilirostris luciferase). Briefly: Primary Nanoluciferase (NLuc) qHTS assay for identification of artifact compounds. (AID 1845222).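 Note: NLuc secreted into diluted conditioned medium of S16 cells; series mostly up to about 54 µM; 0% = DMSO and -100% = no enzyme.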 Put shortly: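 NLuc from S16 cell medium (1:55) plus test compounds, 15 min, room temperature. Luminescence after Nano-Glo (1:100) addition, 5 min.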
The target in experiment [19] is Cytochrome P450 3A4 (Homo sapiens) (UniProt P08684). Description: qHTS for inhibitors of CYP3A4 against the NCATS DSHEA and TCM libraries (AID 1919971).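 Note: % is set by controls: 0 for no effect and ±100 for the full control effect; inhibition lowers luminescence from luciferin made by CYP3A4.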 Put shortly:
as §2

Experiment [20] is described as follows: qHTS drug screen for cell cycle checkpoint inhibitors in PARPi-resistant BRCA-mutant ovarian cancer cell lines. (AID 1963452; calls by dose curve). The conditions noted are these: PEO1/OlaR viability, CellTiter-Glo luminescence, 96 h, stronger effect = lower value. Put shortly: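 PEO1, PEO4 and PEO1/OlaR ovarian cancer cells, 600 per well, exposed 96 h at 37C to a dilution series. Viability read by CellTiter-Glo luminescence, normalized to DMSO and empty wells; activity summarized as Z-AUC.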

[21] abbreviates: measured here: PEO1 parental Z-AUC.

Each structure is given as a SMILES string. Inconclusive results are not listed. The source made the active and inactive calls. Unless noted, calls come from the whole dose curve; as a rule, active = well fitted curve in the direction sought with a large enough effect; inconclusive = small, poorly fitted or top-dose-only effect, or another doubt; inactive = no such curve, though single readings can be large; an effect the other way counts as inactive or inconclusive.

Cytochrome P450 2D6 (Homo sapiens), sequence (P10635 whole entry, looked up): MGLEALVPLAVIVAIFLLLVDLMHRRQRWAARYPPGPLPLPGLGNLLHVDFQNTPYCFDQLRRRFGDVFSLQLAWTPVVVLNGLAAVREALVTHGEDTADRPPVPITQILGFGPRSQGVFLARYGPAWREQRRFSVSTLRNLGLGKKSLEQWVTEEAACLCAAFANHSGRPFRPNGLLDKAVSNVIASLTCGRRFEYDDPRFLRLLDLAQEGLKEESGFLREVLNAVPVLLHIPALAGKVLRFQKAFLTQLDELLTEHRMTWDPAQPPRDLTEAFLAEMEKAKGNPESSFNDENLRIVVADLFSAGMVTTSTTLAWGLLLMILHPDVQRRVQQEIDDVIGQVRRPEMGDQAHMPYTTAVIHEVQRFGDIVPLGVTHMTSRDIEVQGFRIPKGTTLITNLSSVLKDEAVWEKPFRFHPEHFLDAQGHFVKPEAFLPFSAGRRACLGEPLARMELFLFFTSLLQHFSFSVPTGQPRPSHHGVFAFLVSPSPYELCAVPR
Metallo-beta-lactamase type 2 (Klebsiella pneumoniae), sequence (C7C422 whole entry, looked up): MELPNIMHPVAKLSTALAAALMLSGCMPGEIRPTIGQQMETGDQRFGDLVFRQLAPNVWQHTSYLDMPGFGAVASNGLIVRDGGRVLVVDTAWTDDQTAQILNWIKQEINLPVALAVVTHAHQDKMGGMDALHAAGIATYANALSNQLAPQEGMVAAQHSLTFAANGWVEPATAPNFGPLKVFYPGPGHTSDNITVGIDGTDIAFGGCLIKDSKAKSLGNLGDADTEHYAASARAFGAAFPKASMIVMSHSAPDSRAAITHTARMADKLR
Glutathione peroxidase 1 (Homo sapiens), sequence (P07203 whole entry, looked up): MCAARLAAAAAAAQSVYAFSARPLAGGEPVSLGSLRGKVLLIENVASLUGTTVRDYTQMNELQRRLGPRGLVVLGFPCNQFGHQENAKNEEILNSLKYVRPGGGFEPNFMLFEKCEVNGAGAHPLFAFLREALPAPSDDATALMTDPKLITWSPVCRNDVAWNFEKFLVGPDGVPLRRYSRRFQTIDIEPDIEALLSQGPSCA
Cytochrome P450 3A4 (Homo sapiens), sequence (P08684 whole entry, looked up): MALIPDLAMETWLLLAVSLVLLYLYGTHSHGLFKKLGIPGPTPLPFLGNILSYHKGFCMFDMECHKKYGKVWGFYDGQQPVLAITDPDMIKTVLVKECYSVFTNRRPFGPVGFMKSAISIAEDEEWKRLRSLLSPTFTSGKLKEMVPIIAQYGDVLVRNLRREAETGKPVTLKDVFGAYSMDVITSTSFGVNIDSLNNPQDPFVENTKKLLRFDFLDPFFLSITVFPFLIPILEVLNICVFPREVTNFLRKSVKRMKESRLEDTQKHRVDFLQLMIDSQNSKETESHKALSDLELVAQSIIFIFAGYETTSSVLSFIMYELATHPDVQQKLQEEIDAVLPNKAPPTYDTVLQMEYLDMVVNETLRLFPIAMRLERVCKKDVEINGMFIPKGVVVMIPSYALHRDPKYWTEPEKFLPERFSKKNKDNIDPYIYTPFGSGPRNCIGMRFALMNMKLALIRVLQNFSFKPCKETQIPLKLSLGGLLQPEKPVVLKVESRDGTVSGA

In the case of `C1CCc2nnnn2CC1`, the call in experiment [1] was inactive. For the same compound, the Potency entry in [2] was “inactive”.
For the compound `C=C1C(=C/C=C2\CCC[C@]3(C)[C@@H]([C@H](C)/C=C/[C@@H](O)C4CC4)CC[C@@H]23)C[C@@H](O)C[C@@H]1O`, in [3], the Potency entry was “inactive”.
For the compound `CCCn1c(=O)[nH]c(=O)c2[nH]cnc21`, the compound was called inactive in experiment [1]. In addition, the Potency entry in [3] and in experiment [2] was “inactive” each time.
Regarding `CC(=O)O[C@H]1C[C@@H]2CC[C@@H]3[C@H](CC[C@@]4(C)[C@H]3C[C@H]([N+]3(C)CCCCC3)[C@@H]4OC(C)=O)[C@@]2(C)C[C@@H]1[N+]1(C)CCCCC1`, the call in [1] was inactive. Also, the Potency entry in [3] was “inactive”.
Consider `CN(C)/N=N/c1nc[nH]c1C(N)=O`, for which the Potency entry in experiment [3] was “inactive”.
Turning to `CCC(NC(C)C)C(O)c1ccc(O)c(O)c1` (stereo unspecified), the compound was called inactive in [1]. For the same compound, the Potency entry in experiment [3] is “inactive”.
With `CC(C)C[C@H]1C(=O)N2CCC[C@H]2[C@]2(O)O[C@](NC(=O)[C@@H]3C=C4c5cccc6[nH]c(Br)c(c56)C[C@H]4N(C)C3)(C(C)C)C(=O)N12`, in experiment [1], the compound was classed as inactive.
Take `O=C1CCC(c2ccc(-n3ccnc3)cc2)=NN1`: the call in experiment [1] was inactive. In addition, the Potency result in experiment [2] is “inactive”.
For `C/C=C/c1ccc(OC)cc1`, the call in [4], in experiment [5], in [6], in experiment [7], in experiment [9] and in experiment [10] was inactive. In addition, the call in [12], in [13], in experiment [14] and in [15] was inactive. In experiment [2], the Potency entry is “inactive”. In experiment [8], the Potency was 15.8 µM (active). In experiment [11], the max response is -1.84% (inactive).
Regarding `CC(CCc1ccccc1)NCC(O)c1ccc(O)c(C(N)=O)c1` (stereo unspecified), the result in [1] and in experiment [16] was inactive. For the same compound, the Potency result in experiment [3], in [2], in experiment [17] and in experiment [18] was “inactive” in each case.
Take `C=CCc1ccc(O)c(OC)c1`: the result in [4], in experiment [5], in experiment [7], in experiment [9], in experiment [12] and in experiment [13] was inactive. For the same compound, the call in experiment [14] and in experiment [15] was inactive. For the same compound, the Potency entry in experiment [3] and in [2] was “inactive” in each case. The max response in experiment [11] is -2.5% (inactive).
Consider `CC1(C)CCC(NC(=O)[C@@H](N)CCC(=O)O)CC1`, for which the result in [1] was inactive. Besides, in [2], the Potency result is “inactive”.
With `CO/N=C1\CN(c2nc3c(cc2F)c(=O)c(C(=O)O)cn3C2CC2)CC1CN` (stereo unspecified), in experiment [3], the Potency result was “inactive”.
The same measure, in the same setting: for `CCCOC(C(=O)OC1CCN(C)CC1)(c1ccccc1)c1ccccc1` the value was “inactive”.
On to `N[C@@H](Cc1cnc[nH]1)C(=O)O`, for which the outcome in [1] was inactive. Besides, the Potency entry in experiment [3] is “inactive”.
As for `CNCCC=C1c2ccccc2CCc2ccccc21`, in [1], the compound was called inactive. Moreover, the Potency result in [3] and in experiment [2] was “inactive” each time.
As to `Nc1nc2ncc(CNc3ccc(C(=O)N[C@@H](CCC(=O)O)C(=O)O)cc3)nc2c(=O)[nH]1`, the call in experiment [4], in experiment [19], in experiment [6], in experiment [7], in [9] and in experiment [12] was inactive. Also, the compound was called inactive in experiment [13] and in [15]. For the same compound, in [8], the Potency was 3.55 µM (active). Moreover, the max response in experiment [11] was -4.69% (inactive).
Turning to `CNCCC(Oc1ccccc1C)c1ccccc1` (stereo unspecified), in [1], the result was inactive. Moreover, the Potency entry in experiment [3] and in experiment [2] was “inactive” in each case.
Consider `CC[C@H](C)C(=O)O[C@H]1CCC=C2C=C[C@H](C)[C@H](CC[C@@H]3C[C@@H](O)CC(=O)O3)[C@H]21`, for which the compound was called inactive in experiment [1]. Besides, the Potency entry in [3] and in experiment [2] was “inactive” in each case. Also, the Z-AUC in experiment [20] was 1.25 (inactive); in experiment [20] (setting [21]), 1.13; in experiment [20] (measured here: PEO4 Z-AUC), 1.15.
For the compound `O=c1ccc2ccccc2o1`, the result in experiment [4], in experiment [5], in [19], in [6], in experiment [7] and in [9] was inactive. The compound was classed as inactive in experiment [12], in experiment [13], in experiment [14] and in experiment [15]. Also, the Potency result in experiment [8] was “inactive”. Besides, the max response in experiment [11] is 0.354% (inactive).
For `COc1cc2c(cc1O)CC[C@@H]1[C@@H]2CC[C@]2(C)[C@@H](O)CC[C@@H]12`, the call in [1] was inactive. Besides, the Potency entry in experiment [3] and in experiment [2] was “inactive” each time. Further, the Z-AUC in experiment [20] was 0.212 (inactive); in experiment [20] (setting [21]) it was -0.545; in experiment [20] (measured here: PEO4 Z-AUC) it was -0.454.
Turning to `C[C@@H]1C(=O)NC2=Nc3cccc(Cl)c3CN21`, the compound was classed as inactive in experiment [1]. Besides, the Potency entry in experiment [3] was “inactive”.
For `c1ccc(CNCCNCc2ccccc2)cc1`, the Potency entry in experiment [3] is “inactive”.
As for `Nc1cc(Cl)c(NC2=NCCN2)c(Cl)c1`, the compound was classed as inactive in [1]. Moreover, the Potency entry in experiment [3] and in [2] was “inactive” throughout.

Values taken from PubChem BioAssay (NCATS).
